The results in this text go back to publication PMC7862700, “An all-to-all approach to the identification of sequence-specific readers for epigenetic DNA modifications on cytosine”.

Holding throughout (test): DAPPL (digital affinity profiling via proximity ligation, sequencing); 10 mM Tris-HCl pH 7.5, 50 mM NaCl, 1 mM DTT, 4% glycerol, room temperature, 30 min; GST-TFs on glutathione beads, 16-mer random dsDNA library, 0.1% formaldehyde crosslink after washing; high values mean tight binding
Assay [1] concerns the target T1, FEV (Homo sapiens, UniProt Q99581 1-238).
T1 sequence: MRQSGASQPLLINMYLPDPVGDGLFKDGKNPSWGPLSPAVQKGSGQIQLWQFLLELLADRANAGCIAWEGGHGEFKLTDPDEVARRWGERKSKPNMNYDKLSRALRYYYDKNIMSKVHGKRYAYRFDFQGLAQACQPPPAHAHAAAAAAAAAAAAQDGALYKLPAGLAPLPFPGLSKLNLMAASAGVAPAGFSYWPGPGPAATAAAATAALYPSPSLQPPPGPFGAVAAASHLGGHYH
The following applies: protein: recombinant; tags: N-terminal GST; dsDNA, one strand shown. A digest of the protocol:
(§1)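 Human transcription factors were made in yeast as GST fusions, captured on glutathione beads and barcoded with DNA. With a tag-only sample included, the pool was incubated with 200 nmole of a random double-stranded 16-mer DNA library in Tris/NaCl/DTT/glycerol buffer at room temperature for 30 min, then crosslinked with 0.1% formaldehyde after washing, ligated by proximity, amplified and sequenced. For binding signal, each hexamer's read frequency for a factor is divided by its frequency for the tag-only sample.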

In assay [2] the target is ETV5 (Homo sapiens, UniProt P41161 1-510). The following applies: protein: recombinant; tags: N-terminal GST; dsDNA, one strand shown. A digest of the protocol: as §1
Sequence of ETV5 (P41161 whole entry): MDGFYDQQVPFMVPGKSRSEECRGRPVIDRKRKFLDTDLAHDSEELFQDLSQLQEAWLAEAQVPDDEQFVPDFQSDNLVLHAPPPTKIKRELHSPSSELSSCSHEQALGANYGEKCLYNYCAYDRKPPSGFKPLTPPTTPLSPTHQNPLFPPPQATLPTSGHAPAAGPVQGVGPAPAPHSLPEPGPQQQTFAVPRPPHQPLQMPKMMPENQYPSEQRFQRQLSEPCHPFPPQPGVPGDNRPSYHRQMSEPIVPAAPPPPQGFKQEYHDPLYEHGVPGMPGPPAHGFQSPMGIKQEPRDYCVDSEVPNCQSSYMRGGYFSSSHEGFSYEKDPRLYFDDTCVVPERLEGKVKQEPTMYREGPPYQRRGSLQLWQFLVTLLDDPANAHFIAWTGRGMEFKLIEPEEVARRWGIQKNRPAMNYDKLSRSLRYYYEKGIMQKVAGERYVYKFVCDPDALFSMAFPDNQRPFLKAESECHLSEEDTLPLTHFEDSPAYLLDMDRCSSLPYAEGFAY
The target in assay [3] is HSF1 (Homo sapiens, UniProt Q00613 1-529). The following applies: protein: recombinant; tags: N-terminal GST; chain copies: 3; dsDNA, one strand shown. In a few lines:
as §1

Assay [4] addresses T2, SPIC (Homo sapiens, UniProt Q8N5J4 1-248).
T2 sequence: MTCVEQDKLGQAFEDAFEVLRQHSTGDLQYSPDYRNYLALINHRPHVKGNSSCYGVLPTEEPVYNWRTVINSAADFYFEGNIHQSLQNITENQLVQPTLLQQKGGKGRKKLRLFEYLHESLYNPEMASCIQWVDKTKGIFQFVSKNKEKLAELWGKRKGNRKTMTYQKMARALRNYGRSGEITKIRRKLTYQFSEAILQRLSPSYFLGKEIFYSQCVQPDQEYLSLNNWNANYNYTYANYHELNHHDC
The following applies: protein: recombinant; tags: N-terminal GST; dsDNA, one strand shown. In a few lines:
as §1

Assay [5] concerns the target ELF4 (Homo sapiens, UniProt Q99607 1-663). The following applies: protein: recombinant; tags: N-terminal GST; dsDNA, one strand shown. A digest of the protocol: as §1
Assay [6] deals with T3, ELK4 (Homo sapiens, UniProt P28324-2 1-405).
T3 sequence: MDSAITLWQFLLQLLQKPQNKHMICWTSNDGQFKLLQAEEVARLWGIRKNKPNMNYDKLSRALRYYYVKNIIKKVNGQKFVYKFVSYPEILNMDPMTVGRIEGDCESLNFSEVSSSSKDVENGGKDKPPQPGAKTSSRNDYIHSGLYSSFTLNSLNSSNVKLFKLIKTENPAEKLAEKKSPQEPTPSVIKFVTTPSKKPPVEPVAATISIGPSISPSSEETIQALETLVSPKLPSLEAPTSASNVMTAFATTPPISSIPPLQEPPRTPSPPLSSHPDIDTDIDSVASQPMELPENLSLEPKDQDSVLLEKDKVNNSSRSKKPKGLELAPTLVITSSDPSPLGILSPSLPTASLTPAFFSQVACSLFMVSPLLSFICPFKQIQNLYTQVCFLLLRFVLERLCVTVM
The following applies: protein: recombinant; tags: N-terminal GST; dsDNA, one strand shown. A digest of the protocol: as §1

The target in assay [7] is T4, ETV2 (Homo sapiens, UniProt O00321 1-342).
T4 sequence: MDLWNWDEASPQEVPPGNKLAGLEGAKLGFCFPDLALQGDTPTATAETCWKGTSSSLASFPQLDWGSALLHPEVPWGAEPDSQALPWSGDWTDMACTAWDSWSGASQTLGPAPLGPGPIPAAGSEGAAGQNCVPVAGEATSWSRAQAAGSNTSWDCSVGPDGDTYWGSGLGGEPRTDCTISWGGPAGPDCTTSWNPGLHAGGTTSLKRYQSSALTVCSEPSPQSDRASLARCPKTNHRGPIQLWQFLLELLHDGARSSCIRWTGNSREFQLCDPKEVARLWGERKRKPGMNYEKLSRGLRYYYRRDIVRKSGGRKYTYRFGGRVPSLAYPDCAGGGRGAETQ
The following applies: protein: recombinant; tags: N-terminal GST; dsDNA, one strand shown. In a few lines:
as §1

Assay [8] addresses T5, ELF3 (Homo sapiens, UniProt P78545 1-371).
T5 sequence: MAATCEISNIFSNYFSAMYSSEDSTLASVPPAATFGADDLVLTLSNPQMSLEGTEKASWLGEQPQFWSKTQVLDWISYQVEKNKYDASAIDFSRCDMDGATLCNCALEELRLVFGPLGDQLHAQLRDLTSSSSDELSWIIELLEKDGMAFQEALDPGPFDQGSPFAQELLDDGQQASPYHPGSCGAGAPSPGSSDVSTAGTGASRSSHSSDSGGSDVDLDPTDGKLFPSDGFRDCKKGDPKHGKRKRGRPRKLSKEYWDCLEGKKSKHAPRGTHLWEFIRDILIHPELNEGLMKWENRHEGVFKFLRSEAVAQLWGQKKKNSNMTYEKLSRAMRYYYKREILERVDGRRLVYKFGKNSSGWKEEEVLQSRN
The following applies: protein: recombinant; tags: N-terminal GST; dsDNA, one strand shown. In a few lines:
as §1

The target in assay [9] is CRX (Homo sapiens, UniProt O43186 1-299). The following applies: protein: recombinant; tags: N-terminal GST; dsDNA, one strand shown. A digest of the protocol:
as §1

The target of assay [10] is ETV1 (Homo sapiens, UniProt P50549 1-477). The following applies: protein: recombinant; tags: N-terminal GST; dsDNA, one strand shown. A digest of the protocol: as §1
Sequence of ETV1 (P50549 whole entry): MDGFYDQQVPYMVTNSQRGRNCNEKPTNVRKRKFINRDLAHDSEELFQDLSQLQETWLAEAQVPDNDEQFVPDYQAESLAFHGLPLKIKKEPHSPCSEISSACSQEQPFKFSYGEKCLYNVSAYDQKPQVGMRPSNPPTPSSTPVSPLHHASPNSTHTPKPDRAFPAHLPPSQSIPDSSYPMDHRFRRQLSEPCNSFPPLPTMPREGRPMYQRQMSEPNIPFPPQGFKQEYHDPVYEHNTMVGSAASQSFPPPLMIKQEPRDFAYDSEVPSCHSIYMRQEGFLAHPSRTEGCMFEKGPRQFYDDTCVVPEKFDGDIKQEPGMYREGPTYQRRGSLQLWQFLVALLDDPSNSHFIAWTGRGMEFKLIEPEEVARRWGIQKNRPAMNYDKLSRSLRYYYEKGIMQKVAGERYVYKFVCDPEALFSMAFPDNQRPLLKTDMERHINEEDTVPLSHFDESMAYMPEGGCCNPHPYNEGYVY
For assay [11], the target named is T6, ERF (Homo sapiens, UniProt P50548 1-548).
T6 sequence: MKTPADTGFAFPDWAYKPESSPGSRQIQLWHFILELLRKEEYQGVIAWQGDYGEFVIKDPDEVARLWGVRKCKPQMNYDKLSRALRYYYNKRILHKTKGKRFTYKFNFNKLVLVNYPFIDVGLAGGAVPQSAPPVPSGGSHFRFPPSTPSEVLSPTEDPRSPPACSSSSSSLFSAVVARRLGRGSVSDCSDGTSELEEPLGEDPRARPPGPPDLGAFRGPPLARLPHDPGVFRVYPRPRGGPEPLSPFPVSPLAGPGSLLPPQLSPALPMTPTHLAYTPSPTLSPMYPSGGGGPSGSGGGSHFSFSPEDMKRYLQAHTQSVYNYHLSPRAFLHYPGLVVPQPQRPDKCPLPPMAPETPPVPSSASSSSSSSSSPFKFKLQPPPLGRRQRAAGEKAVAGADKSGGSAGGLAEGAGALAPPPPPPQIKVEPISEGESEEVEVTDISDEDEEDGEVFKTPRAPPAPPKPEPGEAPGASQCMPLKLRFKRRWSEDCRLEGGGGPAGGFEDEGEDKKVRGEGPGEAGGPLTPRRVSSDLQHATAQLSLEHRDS
The following applies: protein: recombinant; tags: N-terminal GST; dsDNA, one strand shown. In a few lines:
as §1

Assay [12] concerns the target T7, ETV3L (Homo sapiens, UniProt Q6ZN32 1-361).
T7 sequence: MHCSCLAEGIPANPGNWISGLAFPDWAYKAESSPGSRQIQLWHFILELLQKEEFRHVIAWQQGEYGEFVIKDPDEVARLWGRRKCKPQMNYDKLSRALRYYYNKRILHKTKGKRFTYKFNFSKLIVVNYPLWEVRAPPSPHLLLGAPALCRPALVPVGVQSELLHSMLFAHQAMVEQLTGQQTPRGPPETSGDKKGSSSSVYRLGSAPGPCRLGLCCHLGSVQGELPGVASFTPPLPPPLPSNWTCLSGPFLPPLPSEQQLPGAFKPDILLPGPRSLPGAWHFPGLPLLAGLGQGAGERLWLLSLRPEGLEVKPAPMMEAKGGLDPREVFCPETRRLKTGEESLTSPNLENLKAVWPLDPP
The following applies: protein: recombinant; tags: N-terminal GST; dsDNA, one strand shown. A digest of the protocol: as §1

Assay [13] has as its target T8, ETS2 (Homo sapiens, UniProt P15036 1-469).
T8 sequence: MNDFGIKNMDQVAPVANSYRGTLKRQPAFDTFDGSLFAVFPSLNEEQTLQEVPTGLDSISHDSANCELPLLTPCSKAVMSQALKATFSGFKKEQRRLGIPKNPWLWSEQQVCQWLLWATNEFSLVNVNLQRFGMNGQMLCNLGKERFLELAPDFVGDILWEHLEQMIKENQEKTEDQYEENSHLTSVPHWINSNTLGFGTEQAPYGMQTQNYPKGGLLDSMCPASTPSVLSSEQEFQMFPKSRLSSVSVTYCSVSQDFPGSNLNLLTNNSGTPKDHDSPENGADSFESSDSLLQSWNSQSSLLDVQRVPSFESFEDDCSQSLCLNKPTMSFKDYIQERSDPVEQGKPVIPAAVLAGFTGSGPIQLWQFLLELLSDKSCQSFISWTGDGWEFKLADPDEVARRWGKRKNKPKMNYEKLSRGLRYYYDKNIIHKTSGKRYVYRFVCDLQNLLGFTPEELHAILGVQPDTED
The following applies: protein: recombinant; tags: N-terminal GST; dsDNA, one strand shown. In a few lines: as §1

Assay [14] concerns the target T9, SPDEF (Homo sapiens, UniProt O95238 1-335).
T9 sequence: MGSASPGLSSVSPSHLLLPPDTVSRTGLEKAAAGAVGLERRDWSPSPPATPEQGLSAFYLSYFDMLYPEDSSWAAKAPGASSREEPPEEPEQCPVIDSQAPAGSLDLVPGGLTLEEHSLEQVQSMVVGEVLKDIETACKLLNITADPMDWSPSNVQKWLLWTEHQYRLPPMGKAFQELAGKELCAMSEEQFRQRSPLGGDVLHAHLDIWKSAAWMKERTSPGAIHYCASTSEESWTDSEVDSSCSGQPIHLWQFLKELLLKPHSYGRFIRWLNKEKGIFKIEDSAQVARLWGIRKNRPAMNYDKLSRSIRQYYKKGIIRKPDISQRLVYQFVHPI
The following applies: protein: recombinant; tags: N-terminal GST; dsDNA, one strand shown. In a few lines:
as §1

Assay [15] addresses T10, ETV7 (Homo sapiens, UniProt Q9Y603 1-341).
T10 sequence: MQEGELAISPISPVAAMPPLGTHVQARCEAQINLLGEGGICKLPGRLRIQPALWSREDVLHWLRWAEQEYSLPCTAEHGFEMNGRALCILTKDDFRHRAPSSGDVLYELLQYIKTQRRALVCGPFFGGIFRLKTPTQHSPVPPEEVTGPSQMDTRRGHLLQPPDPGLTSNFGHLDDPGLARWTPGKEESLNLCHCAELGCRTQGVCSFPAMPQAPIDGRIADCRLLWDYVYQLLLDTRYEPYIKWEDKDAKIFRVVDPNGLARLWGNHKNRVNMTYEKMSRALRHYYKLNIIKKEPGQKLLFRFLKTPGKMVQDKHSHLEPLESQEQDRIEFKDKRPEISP
The following applies: protein: recombinant; tags: N-terminal GST; dsDNA, one strand shown. A digest of the protocol: as §1

Assay [16] concerns the target T11, ELF5 (Homo sapiens, UniProt Q9UKW6-2 1-255).
T11 sequence: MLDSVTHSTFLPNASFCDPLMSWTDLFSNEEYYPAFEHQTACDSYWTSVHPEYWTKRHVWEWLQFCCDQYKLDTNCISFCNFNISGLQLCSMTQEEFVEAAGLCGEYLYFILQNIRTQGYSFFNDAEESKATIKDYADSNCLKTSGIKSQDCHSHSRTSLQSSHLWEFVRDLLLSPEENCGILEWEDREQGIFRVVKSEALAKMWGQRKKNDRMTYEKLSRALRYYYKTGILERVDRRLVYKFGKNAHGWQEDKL
The following applies: protein: recombinant; tags: N-terminal GST; dsDNA, one strand shown. In a few lines:
as §1

In assay [17] the target is T12, ETV3 (Homo sapiens, UniProt P41162-2 1-143).
T12 sequence: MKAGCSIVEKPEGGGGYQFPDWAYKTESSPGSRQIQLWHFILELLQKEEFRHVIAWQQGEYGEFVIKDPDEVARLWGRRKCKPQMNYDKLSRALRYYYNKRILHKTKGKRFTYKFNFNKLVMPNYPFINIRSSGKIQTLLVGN
The following applies: protein: recombinant; tags: N-terminal GST; dsDNA, one strand shown. A digest of the protocol:
as §1

For assay [18], the target named is ETV6 (Homo sapiens, UniProt P41212 1-452). The following applies: protein: recombinant; tags: N-terminal GST; dsDNA, one strand shown. In a few lines:
as §1

Sequence of HSF1 (Q00613 whole entry): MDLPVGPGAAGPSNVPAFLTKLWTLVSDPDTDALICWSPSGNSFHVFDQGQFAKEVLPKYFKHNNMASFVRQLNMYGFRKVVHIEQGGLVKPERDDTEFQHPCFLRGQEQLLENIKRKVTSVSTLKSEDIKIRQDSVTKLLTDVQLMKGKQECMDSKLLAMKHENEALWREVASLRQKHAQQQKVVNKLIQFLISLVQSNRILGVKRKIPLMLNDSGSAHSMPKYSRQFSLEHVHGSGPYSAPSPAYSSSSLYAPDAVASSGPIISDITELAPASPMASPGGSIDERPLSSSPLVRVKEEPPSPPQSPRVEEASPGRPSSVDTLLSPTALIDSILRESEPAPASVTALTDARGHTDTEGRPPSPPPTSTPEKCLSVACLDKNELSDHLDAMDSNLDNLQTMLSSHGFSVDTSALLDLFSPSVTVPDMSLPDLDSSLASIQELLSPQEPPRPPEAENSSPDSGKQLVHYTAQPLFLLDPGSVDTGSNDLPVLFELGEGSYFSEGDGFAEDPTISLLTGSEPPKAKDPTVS
Sequence of ETV6 (P41212 whole entry): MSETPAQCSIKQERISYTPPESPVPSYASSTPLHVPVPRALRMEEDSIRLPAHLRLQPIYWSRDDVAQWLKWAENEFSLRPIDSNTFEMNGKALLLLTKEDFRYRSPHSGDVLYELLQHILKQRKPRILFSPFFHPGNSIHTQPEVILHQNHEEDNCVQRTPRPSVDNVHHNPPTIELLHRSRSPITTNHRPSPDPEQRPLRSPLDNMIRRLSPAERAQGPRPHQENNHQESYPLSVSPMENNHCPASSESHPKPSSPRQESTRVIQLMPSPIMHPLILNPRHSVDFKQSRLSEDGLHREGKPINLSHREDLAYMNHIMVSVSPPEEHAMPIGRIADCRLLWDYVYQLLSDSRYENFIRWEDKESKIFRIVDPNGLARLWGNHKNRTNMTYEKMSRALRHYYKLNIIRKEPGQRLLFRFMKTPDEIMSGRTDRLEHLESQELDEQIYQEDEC
Sequence of ELF4 (Q99607 whole entry): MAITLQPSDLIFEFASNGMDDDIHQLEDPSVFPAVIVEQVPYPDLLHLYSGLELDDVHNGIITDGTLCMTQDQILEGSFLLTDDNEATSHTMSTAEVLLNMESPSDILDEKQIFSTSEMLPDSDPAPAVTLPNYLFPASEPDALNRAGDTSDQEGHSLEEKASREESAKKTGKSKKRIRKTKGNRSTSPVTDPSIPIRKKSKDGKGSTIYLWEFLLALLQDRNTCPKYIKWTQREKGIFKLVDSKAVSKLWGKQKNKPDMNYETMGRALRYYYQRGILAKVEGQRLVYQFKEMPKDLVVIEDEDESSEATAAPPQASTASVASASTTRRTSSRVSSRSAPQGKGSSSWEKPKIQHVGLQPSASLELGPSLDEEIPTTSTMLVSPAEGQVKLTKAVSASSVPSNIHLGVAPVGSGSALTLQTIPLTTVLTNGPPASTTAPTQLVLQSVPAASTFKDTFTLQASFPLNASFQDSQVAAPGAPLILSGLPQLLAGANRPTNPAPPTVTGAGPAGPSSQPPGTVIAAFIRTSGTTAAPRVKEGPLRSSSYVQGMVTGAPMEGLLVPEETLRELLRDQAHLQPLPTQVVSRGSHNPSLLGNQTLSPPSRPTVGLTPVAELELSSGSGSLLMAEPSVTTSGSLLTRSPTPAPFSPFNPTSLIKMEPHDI
Sequence of CRX (O43186 whole entry): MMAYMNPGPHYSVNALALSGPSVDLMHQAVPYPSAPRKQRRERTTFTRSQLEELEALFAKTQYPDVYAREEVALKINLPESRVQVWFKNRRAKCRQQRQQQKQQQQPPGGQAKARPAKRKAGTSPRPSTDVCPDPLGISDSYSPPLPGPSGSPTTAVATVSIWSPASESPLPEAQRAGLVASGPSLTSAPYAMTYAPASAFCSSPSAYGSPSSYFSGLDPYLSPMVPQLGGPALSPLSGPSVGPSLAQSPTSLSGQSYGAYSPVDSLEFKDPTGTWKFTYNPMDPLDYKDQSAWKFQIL

With AGATTT, the binding signal is 1.16 fold enrichment (6-mer frequency, TF over GST control) in assay [1]; 1.2 fold enrichment (6-mer frequency, TF over GST control) in [2]; 1.75 fold enrichment (6-mer frequency, TF over GST control) in assay [3]; 1.06 fold enrichment (6-mer frequency, TF over GST control) in [4]; 1.16 fold enrichment (6-mer frequency, TF over GST control) in [5]; 1.25 fold enrichment (6-mer frequency, TF over GST control) in [6]. For the same sequence, the binding signal is 1.05 fold enrichment (6-mer frequency, TF over GST control) in assay [7]; 1.21 fold enrichment (6-mer frequency, TF over GST control) in [8]; 1.84 fold enrichment (6-mer frequency, TF over GST control) in assay [9]; 1.15 fold enrichment (6-mer frequency, TF over GST control) in assay [10]; 1.2 fold enrichment (6-mer frequency, TF over GST control) in [11]; 1.17 fold enrichment (6-mer frequency, TF over GST control) in assay [12]. The binding signal in [13] was 1.17 fold enrichment (6-mer frequency, TF over GST control); in [14] it was 1.05 fold enrichment (6-mer frequency, TF over GST control); in [15], 1.16 fold enrichment (6-mer frequency, TF over GST control); in [16], 1.22 fold enrichment (6-mer frequency, TF over GST control); in [17], 1.05 fold enrichment (6-mer frequency, TF over GST control); in [18] it was 1.11 fold enrichment (6-mer frequency, TF over GST control).
